An excerpt weighted towards active compounds, which were near 3.2% of everything screened.
VDR inh: vitamin D3 receptor (human) inhibition | Potency, µM, without a hit: max response, negative = inhibition, usual class: inhibitors | VDR-SRC2-3 peptide fluorescence polarization, 2 h | AID 504847 | P11473 | hit rate 0.93% among 400,000; note: potency is the fitted concentration of half-maximal effect
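The screen uses fluorescence polarization to detect compounds that interfere with recruitment of the SRC2-3 coactivator peptide to VDR; plates are read after 2 h at room temperature.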
USP1-UAF1 inh: inhibitors of human USP1/UAF1 deubiquitinase; O94782; recombinant USP1/UAF1, Ub-Rhodamine cleavage fluorescence; Potency, µM (highest dose often 57.1 µM), without a hit: at the top dose activity change, negative = inhibition, most hits filed as inhibitors; hit rate 0.23% among 390,000; AID 743255; note: potency is the fitted concentration of half-maximal effect; nearly all actives have a fitted effect of over 60% in size
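High-throughput fluorogenic screen: 1nM USP1/UAF1 complex, Ub-Rho substrate 150nM final, 50mM HEPES pH 7.8 with 0.5mM EDTA, 0.1 mg/ml BSA, 1mM TCEP and 0.01% Tween-20.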
PLK1 PBD block: PLK1 (human) polo-box domain binding inhibition; Potency, µM, for the others: max response, negative = inhibition, most hits filed as inhibitors; AID 720504; hit rate 2.8% among 360,000; Plk1 PBD binding of FITC phosphopeptide, fluorescence polarization; P53350; note: potency is the fitted concentration of half-maximal effect; series mostly up to about 57 µM; nearly all actives have a fitted effect of over 65% in size
Target sequence (P53350 whole entry, looked up, the tested form may be a part): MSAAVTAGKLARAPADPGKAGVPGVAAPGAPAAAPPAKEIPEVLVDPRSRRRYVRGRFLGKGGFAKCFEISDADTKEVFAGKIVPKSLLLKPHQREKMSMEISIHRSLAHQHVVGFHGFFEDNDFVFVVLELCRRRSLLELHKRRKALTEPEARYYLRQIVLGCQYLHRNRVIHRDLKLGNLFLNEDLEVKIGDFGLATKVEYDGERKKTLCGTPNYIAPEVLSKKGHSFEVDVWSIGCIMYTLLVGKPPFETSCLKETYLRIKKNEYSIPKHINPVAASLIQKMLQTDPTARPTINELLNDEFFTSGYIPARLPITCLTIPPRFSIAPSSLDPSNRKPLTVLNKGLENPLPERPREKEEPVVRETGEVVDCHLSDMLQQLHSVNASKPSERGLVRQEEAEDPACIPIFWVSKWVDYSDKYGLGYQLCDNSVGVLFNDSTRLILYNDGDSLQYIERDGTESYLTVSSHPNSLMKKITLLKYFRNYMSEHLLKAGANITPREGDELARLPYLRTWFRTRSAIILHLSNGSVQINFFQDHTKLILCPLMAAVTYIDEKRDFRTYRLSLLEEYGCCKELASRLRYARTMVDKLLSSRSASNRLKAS
USP2a block: USP2a (human) protease inhibition; hit rate 0.01% among 330,000; Potency, µM (top dose mostly 38.3 µM), for the others: at the top dose activity change, negative = inhibition, hits mostly inhibitors; USP2 core, Ub-CHOP2 coupled fluorogenic reporter, 485/531;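 note: potency is the fitted concentration of half-maximal effect; plate controls were DMSO wells for no effect and full inhibition by NEM control for full effect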
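USP2 core (10nM final) preincubated 30min RT with compound in 20mM Tris-HCl pH 8.0, 2mM CaCl2, 2mM beta-mercaptoethanol, 0.05% CHAPS; 25nM Ub-CHOP2 plus 25nM reporter substrate added, fluorescence (Ex485/Em531) read after 60min.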
FBPA coupling cs: counter-screen for Giardia aldolase inhibitors: coupling enzyme system | coupling enzyme system counterscreen, AmpLite Red fluorescence | activity change, negative = inhibition, % at 58.2 µM, hits read low | hit rate 0.67% among 290,000 | AID 2472; in the data active = activity change below about -30%
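First, compound is pin-transferred into glyceraldehyde-3-phosphate coupling-enzyme reagent at 57.5 uM final and held 10 min at RT. Next, substrate, coupling system and AmpLite Red are added. After 20 min RT, fluorescence (525/598 nm) is read.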
GALK inhibitor: inhibitors of human galactokinase | Potency, µM (series often up to 57.5 µM), for the others: at the highest dose activity change, negative = inhibition, hits mostly inhibitors | P51570 | hit rate 0.007% among 270,000 | AID 1868 | Purified GALK, Kinase-Glo residual ATP luminescence; note: potency is the fitted concentration of half-maximal effect
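Compounds were pin-transferred into ATP buffer (35 uM final), then GALK plus galactose (5 nM, 100 uM final) was added. After 1 h at room temperature, Kinase-Glo Plus was added and luminescence read after 10 min.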
* = called active by the depositor; ? = inconclusive; / = no result shown. Unless noted, calls come from the whole dose curve; as a rule, active = well fitted curve in the direction sought with a large enough effect; inconclusive = small, poorly fitted or top-dose-only effect, or another doubt; inactive = no such curve, though single readings can be large; an effect the other way counts as inactive or inconclusive. Unless noted, % is set by controls: 0 for no effect and ±100 for the full control effect.

SMILES	VDR inh	USP1-UAF1 inh	PLK1 PBD block	USP2a block	FBPA coupling cs	GALK inhibitor
CCOc1c(Br)cc(/C=C2/SC(=O)N(CC(=O)N3CCCC3)C2=O)cc1OC	1.4%	-8.6%	-12.3%	0.2%	-2.3	-0.7%
Cc1ccc(C)c(/C=C/C(=O)c2ccccc(=O)c2O)c1	44.7µM*	-25.6%	?	1.1%	-0.5	/
Cc1cc(NC(=O)CC(C)C)c(=O)n(Cc2c(F)cccc2Cl)c1	-24.8%	2.2%	-16.0%	-0.2%	-0.9	-0.4%
COc1ccc(-c2nc3cnc(N4CCOCC4)nc3n(-c3ccccc3)c2=O)cc1	4.1%	/	/	/	-0.6	/
O=[N+]([O-])c1ccccc1/C=C/c1ccc2ccccc2n1	0.4%	-26.5%	26.7µM*	2.0%	4.3	-2.0%
O=S(=O)(NC(=S)c1ccccc1)c1ccc(Cl)cc1	-10.1%	-27.0%	15µM*	3.5%	21.4	7.1%
CNC(=S)N1CCC(Cc2ccccc2)CC1	10.5%	-32.4%	-3.4%	-0.6%	-3.2	-4.1%
S=C(NCc1ccccc1)N1CCn2cccc2C1c1cccnc1 (centres undefined)	-1.2%	-8.8%	-9.8%	4.5%	0.2	0.0%
Nc1nnc(SC2CC(=O)N(c3ccccc3)C2=O)s1 (centres undefined)	-9.6%	-3.9%	29.9µM*	2.9%	0.0	4.6%
Cc1ccc(OCC(=O)Nc2ccccc2C(=O)OCc2cc(=O)n3nc(C4CC4)sc3n2)cc1	11.0%	-8.7%	/	/	/	/
CC(C)(C)C1=CC=C(C(C)(C)C)C(=O)C1=O	/	/	/	-1.6%	-59.6*	-4.3%
COc1ccc2c(c1)-c1nc(/N=C/c3ccc(O)cc3)sc1CC2	-18.0%	-5.3%	-9.9%	2.2%	-21.3	/
CCc1nn(CC(=O)NC(C)CC)c(=O)c2cc3c(OC)cccc3n12 (centres undefined)	-2.1%	?	/	/	/	/
COc1ccc(C(CCN2CCOCC2)c2c(O)cc(OC)cc2OC)cc1 (centres undefined)	-18.9%	-23.1%	-2.6%	-6.8%	-0.8	-2.3%
Clc1ccccc1-c1cc(NCc2ccccc2)ncn1	44.7µM*	/	/	/	-2.3	/
CN1CCN(CC(=O)c2cc(C(C)(C)C)c(O)c(C(C)(C)C)c2)CC1	70.8µM*	-7.4%	-25.2%	0.6%	-4.1	0.5%
O=C1/C(=C\c2cc(Cl)c(O)c(Cl)c2)SC(=S)N1Cc1ccccc1	2.7%	3.98µM*	-1.2%	?	5.7	?
COc1ccc(Cc2c(-c3ccco3)nc3c(C)cc(Br)cn23)c(C)c1	/	/	-8.5%	/	/	/
CN(C)CCNC(=O)COc1ccc(Cl)cc1Cl	-4.2%	-5.0%	1.0%	0.2%	-1.9	/
